Laboratory results taken from PubChem BioAssay AID1259415 (National Center for Advancing Translational Sciences (NCATS), 2018).
Where “and” joins values, the source holds several entries; their conditions need not be identical. Equal entries are not always repeated. The whole screen tested about 410,000 compounds, of which about 18,000 (4.4%) were called active. Not shown: some 7% with an inconclusive outcome. The full list was thinned out, with actives kept by preference. Values without a mark were called inactive. Rule as the data show it: active = activity change below about -60%; inconclusive = no clear call, values can overlap the other calls; inactive = above about -39%.

Experiment: qHTS Assay for inhibitors of the human cytomegalovirus (HCMV)
Conditions: HFF cells, HCMV-luciferase reporter, 72 h; at 57.5 µM; hits give low values
Procedure, shortened: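 Two-dose cell screen: HFF monolayers treated with compounds and infected with luciferase-expressing HCMV at 1 PFU/cell, 72 h at 37C, then lysed for luciferase measurement.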
% is scaled to controls: 0 for no effect and ±100 for the full control effect.

| Compound | activity change, negative = inhibition |
| --- | --- |
| CC1CCCCC1NC(=O)CSc1nnc(N)s1 (stereo not given) | 41.4% |
| Oc1cccc(C2c3[nH]c4ccccc4c3CCN2Cc2cnn(-c3ccccc3)c2)c1 (stereo not given) | 19.4% |
| C=CCNC(=S)NNC(=O)c1ccc(Br)o1 | -7.15% |
| Cc1occc1C(=O)NC1CCCN(Cc2ccc(CC(C)C)cc2)C1 (stereo not given) | -69.3% (active) |
| CCOc1ccc(Br)cc1S(=O)(=O)N1CCC(C(=O)O)CC1 | -26.6% |
| CC(C)(C(=O)Nc1ccccc1)n1cc(NC(=O)c2cc(F)cc(F)c2)cn1 | 9.36% |
| C[C@@H]1Cn2cnc(C(=O)Nc3ccc(CNC(=O)OC(C)(C)C)cc3)c2C(=O)N1 | -101% (active) |
| CC(=O)N/C(=N/c1nc(C)cc(C)n1)Nc1ccc(F)cc1F | -32.1% |
| CCCc1nn2c(=O)cc(CSCC(=O)Nc3cccc(C)c3)nc2s1 | 2.89% |
| CC(C)(C)OC(=O)N1CCC(c2c(C(=O)Nc3ccc4c(c3)OCO4)cnn2-c2ccccc2)CC1 | -8.71% |
| COc1ccc(NC2=CC(=S)NC(C)(C)C2)cc1 | 42.8% |
| O=C(Cc1ccc(Cl)cc1)NCC(c1cccs1)S(=O)(=O)c1ccc(Cl)cc1 (stereo not given) | -8.05% |
| CCOc1ccccc1C(=O)NCc1ccc2c(c1)CCN2C(=O)c1ccc(F)cc1 | -15.6% |
| O=C(Cn1nc(C(F)(F)F)c2c1CCCC2)Nc1ccc(Cl)cc1 | -105% (active) |
| Cc1oc2ncn(CC(C)C)c(=O)c2c1C(=O)N1CCN(c2ccccc2F)CC1 | 14.5% |
| O=C(NCCc1ccc(Cl)cc1)c1ccc2nc(CCc3ccccc3)oc2c1 | 44.3% |
| Cc1ccc2cc(CCNC(=O)c3c(-c4ccccc4Cl)noc3C)c(=O)[nH]c2c1 | -94.6% (active) |
| CCOc1ccccc1C(=O)NC1(C(F)(F)F)NC(=O)N(CCc2ccc(OC)c(OC)c2)C1=O (stereo not given) | -4.49% |
| Cc1ccc(NC(=O)c2ccc(S(=O)(=O)NCC3CCCO3)cc2)cc1C (stereo not given) | 0.647% |
| COc1ccccc1Nc1nc(N)nc(CSC(=S)N2CCOCC2)n1 | 37.2% |
| CCC(=O)Nc1ccc(C)cc1-c1nc2ccccc2n(Cc2ccccc2)c1=O | 13.6% |
| CCCC(=O)Nc1ccc(NC(=O)c2sc3ccccc3c2Cl)cc1 | 0.957% |
| CCOC(=O)C1CCN(c2ncnc3c2c(-c2ccccc2)cn3-c2ccc(C)cc2)CC1 | -37.8% |
| O=C(NCc1ccc(Cl)cc1)c1ccc2c(c1)nnn2C1CCCC1 | -1.14% |

| Compound | activity change, negative = inhibition |
| --- | --- |
| COc1ccc(C(=O)COC(=O)CCCC(=O)Nc2cc(C(F)(F)F)ccc2Cl)cc1 | -1.47% |
| CCN(c1ncnc2c1cnn2-c1ccc(C)cc1)C1CCCCC1 | -79.6% (active) |
| C[C@@H]1NS(=O)(=O)c2cc(Cl)ccc2O[C@@H]1c1ccccc1 | -16.5% |
| Cc1noc(/C=C/c2ccco2)c1S(=O)(=O)N1CCC(C(=O)N2CCc3ccccc32)CC1 | 47.1% |
| CCc1ccc(NC(=O)CCNS(=O)(=O)c2cccs2)cc1 | 24.2% |
| CCOC(=O)CNC(=O)c1cc2c(=O)n3cccc(C)c3nc2s1 | 9.74% |
| CC(=O)N1c2ccc(S(=O)(=O)N3CCCC(C(=O)NCc4ccc(Cl)cc4)C3)cc2CC1C (stereo not given) | -75.8% (active) |
| COC(=O)/C(=C\Nc1ccccc1)NC(=O)c1ccc(Cl)cc1Cl | -5.36% |
| COc1ccc(-c2c(C)nn3c(N4CCC(C(=O)NCCC(C)C)CC4)cc(C)nc23)cc1OC | 1.6% |
| CCOC(=O)c1cccc(NC(=O)c2cc(CN3CCCC3)on2)c1 | 88.3% |
| Cc1nc(SCC(=O)NC2CCCCC2C)c(C#N)c(C)c1C (stereo not given) | -103% (active) |
| CC1=C[C@H]2Cc3cc(C)cc(C)c3S(=O)(=O)[C@@H]2C=C1 | -67.4% (active) |
| COc1ccc(C)cc1S(=O)(=O)N(CC(=O)Nc1cccc([N+](=O)[O-])c1)c1ccc(C)cc1 | -7.9% |
| Cc1ccccc1Cn1c2ccccc2c2cnn(CC(=O)NCc3ccco3)c(=O)c21 | -95.6% (active) |
| COc1ccc(NC(=O)/C(N=Nc2cccc(S(=O)(=O)Nc3ccc(SC(F)F)cc3)c2)=C(\C)O)cc1 | -70.6% (active) |
| CC(C)C[C@@H](COCc1ccc(Cl)cc1)N1CCN(C(=O)c2ccc(Cl)cc2Cl)CCC1=O | -13.1% |
| CN(C)CCCNC(=O)/C=C/c1ccc(OCc2c(F)cccc2Cl)cc1 | -62.7% (active) |
| COc1cccc(CNC(=O)C(=O)NCC(c2cccs2)S(=O)(=O)c2ccccc2)c1 (stereo not given) | -19.1% |
| CCCn1c(=N)n(CC(O)COc2ccccc2OC)c2ccccc21 (stereo not given) | -33.4% |
| CCC(=O)NC(NCC1CCCO1)C(Cl)(Cl)Cl (stereo not given) | -10.5% |
| C=CCOC(=O)C1=C[C@@H](c2ccccc2)C[C@@H](OCc2ccc(CO)cc2)O1 | -2.26% |
| CCc1ccc2oc(=O)cc(CN3CCCCC3C)c2c1 (stereo not given) | -19% |
| CCOC(=O)c1ccc(NC(=O)CC2C(=O)N(c3cccc(OC)c3)C(=O)N2C2CCCCC2)cc1 (stereo not given) | -1.63% |
| CCOc1ccc(CNC(=O)c2ccc3c(c2)nnn3C2CCCC2)cc1 | 27.9% |

| Compound | activity change, negative = inhibition |
| --- | --- |
| O=C(Cn1ncc2c3ccccc3n(Cc3ccccc3)c2c1=O)NCc1ccccn1 | -12.1% and -33.7% |
| Cc1ccc(N2CC(c3nnc(Cc4ccccc4Cl)o3)CC2=O)cc1 (stereo not given) | -8.78% |
| CCOc1ccc(NC(=O)c2c(NC(=O)Cc3ccccc3)sc3c2CCCCC3)cc1 | -74.7% (active) |
| O=C(CCCN1C(=O)/C(=C\c2ccccc2)SC1=S)Nc1ccccc1O | -94.8% (active) |
| O=C(CSc1nc(=O)n(Cc2cccnc2)c2c1CCC2)Nc1ccc(F)cc1F | -15.2% |
| CCn1c2ccccc2c2cc(NC(=O)COc3ccc(C)cc3C)ccc21 | -8.23% |
| CC(C)CC(=O)Nc1ccc(Cc2ccncc2)cc1 | -32.9% |
| COc1ccc(NC(=O)N2CCCn3nc(C)cc32)cc1OC | 9.12% |
| COC(=O)[C@H](CCSC)NC(=O)Nc1ccc(OC)cc1 | 10.5% |
| CCc1cccc(-n2nnc(-c3nsc(NC(=O)c4ccc(C)cc4)n3)c2C)c1 | -39.1% |
| CCCOC(=O)c1[nH]c2c(c1C)C(=O)CC(c1cccs1)C2 (stereo not given) | -91.4% (active) |
| CC1=Nc2cc(C(=O)NCc3ccc(C)cc3)ccc2Sc2ccc(Cl)cc21 | -34.6% |
| O=[N+]([O-])c1ccccc1S(=O)(=O)Nc1cccc2cccnc12 | -100% (active) |
| COc1ccc(-n2c(SC)nc3sc4c(c3c2=O)CCN(C(C)=O)C4)cc1 | 24.9% |
| CCCCN(CC)CCCNC(=O)c1nn(C)c2c1CSc1ccccc1-2 | -32.8% |
| CCOC(=O)CSc1ccccn1 | -102% (active) |
| COc1ccc(Cc2nc3ccc(C(=O)NCc4ccccc4Cl)cc3o2)cc1 | -18% |
| O=C(CN1CCN(C(=S)NC2CCCC2)CC1)Nc1ccc(Oc2ccccc2)cc1 | -79.5% (active) |
| COc1cccc(C(=O)c2sc3nc(-c4ccccc4)cc(C(F)(F)F)c3c2N)c1 | 7.18% |
| COc1ccc(C2N=C(N)N=C(N)N2c2ccccc2)cc1OC (stereo not given) | 14% |
| O=C1Nc2cc(Cl)c(Cl)cc2N(O)N1c1ccccc1Cl | -10% |
| COc1ccc(/C=C/c2nc(C#N)c(NCc3ccc(F)cc3)o2)cc1OC | 9.25% |
| O=C1/C(=C/c2ccc(F)cc2)SC(=S)N1CCCC(=O)N1CCCCC1CCO (stereo not given) | -100% (active) |
| CCOc1ccc(NC(=O)Cn2c(C)ccc(C#N)c2=O)cc1 | -3.22% |

| Compound | activity change, negative = inhibition |
| --- | --- |
| COc1cccc(CNCc2c(C(=O)O)n(Cc3ccc(C)cc3)c3cc(C)ccc23)c1OC | 3.78% |
| O=c1c2ccccc2nc(/C=C/c2ccco2)n1-c1ccccc1O | -24% |
| CCCSc1nc2sc3c(c2c(=O)n1-c1cccc(Br)c1)CC(C)(C)OC3 | -0.221% |
| Cc1nn2c(=O)cc(COC(=O)CNC(=O)c3ccc(F)cc3)nc2s1 | -0.933% |
| Cc1nc(SCCOc2ccc(Cl)cc2)[nH]c(=O)c1Cc1ccccc1 | -7.29% |
| CCn1c(CNC(=O)C23CC4CC(CC(C4)C2)C3)nnc1SCC(=O)Nc1ccc(OC)cc1 | 10% |
| CC1CCN(S(=O)(=O)c2ccc3c(c2)N(CC(=O)NCCc2ccccc2)C(=O)CO3)CC1 | -11.1% |
| Oc1ccccc1-c1nc2ccc(Cl)cn2c1Nc1ccc2c(c1)OCCO2 | -5.59% |
| COc1ccc(C(=O)NC2CC(C)(C)NC(C)(C)C2)cc1OC | 7.69% |
| CN(c1ccccc1)S(=O)(=O)c1cc(C(=O)N2CCN(c3ncccn3)CC2)ccc1Cl | -61.7% (active) |
| Cc1cc(C)c2cc(C#N)c(N3CCNCC3)nc2c1 | -15.9% |
| COc1ccc(-c2c(C)c3ccc(O)c(CN4CCCC4)c3oc2=O)cc1OC | 8.47% |
| COCCn1c(CCC(=O)Nc2cc(C)ccc2C)nc2cccnc21 | 5.25% |
| c1ccc(CSCCc2ccncc2)cc1 | -24.8% |
| CC1(C)CCSC(/C=C/c2ccccc2)=N1 | -97.3% (active) |
| CCOc1ccc(CNC(=O)c2ccc3nc(CC)c(CC)nc3c2)cc1OC | -2.8% |
| COc1cccc(-c2nc3ccc(N4CCN(C)CC4)cc3[nH]2)c1 | -68.2% (active) |
| COc1ccc(Cc2nc3ccc(C(=O)NCc4ccc(OC)cc4OC)cc3o2)cc1 | -12.1% |
| CC(C)(C)c1ccc(S(=O)(=O)N2CCN(C(=O)c3cc(-c4ccc(Br)cc4)n[nH]3)CC2)cc1 | 0% |
| COCc1c(C(=O)N/N=C/C2CC=CCC2)nnn1-c1nonc1N (stereo not given) | 65.4% |
| Cc1cccc(NC(=O)c2nc(S(=O)(=O)Cc3ccccc3)ncc2Cl)c1 | -100% (active) |
| O=C1COCc2ccc(-c3cc4ccccc4o3)cc2N1CC1CC1 | -2.65% |
| CCOc1ccccc1CNCc1c(C(=O)O)c(C)n(Cc2ccc(C)cc2)c1C | 2.89% |
